The values below come from the supplement of paper PMC7380943.

Experiment [1] concerns CLZ3 (HCA2 human fibroblast dual HR-NHEJ reporter). In words: NHEJ repair efficiency (GFP+ cells) relative to control (log10 fold); higher = more non-homologous end joining. Conditions: 5 µM; doxycycline 0.5 ug/mL.
The test system is the same in experiment [2]. Description: HR repair efficiency (tdTomato+ cells) relative to control (log10 fold); higher = more homologous recombination. Conditions: 5 µM; doxycycline 0.5 ug/mL.
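Throughout, for HR repair efficiency (tdTomato+ cells) relative to control: compound given one day before doxycycline, which switches on I-SceI endonuclease expression to create double-strand breaks within the integrated reporter.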
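Throughout, for NHEJ repair efficiency (GFP+ cells) relative to control: compound given one day ahead of doxycycline, which switches on I-SceI endonuclease to cut the chromosomally integrated reporter and create DSBs.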

As to `C/C(=C\C(=O)CC(C)C(=O)O)[C@H]1CC(=O)[C@@]2(C)C3=C(C(=O)C[C@]12C)[C@@]1(C)CC[C@H](O)C(C)(C)[C@@H]1C[C@@H]3O` (stereo partly specified) [Ganoderenic Acid B], the “NHEJ repair efficiency (log10)” value in experiment [1] is 0.000561. Besides, in experiment [2], the “HR repair efficiency (log10)” value was found to be 0.021.

In the case of `O=C1O[C@H]2[C@@H]3OC(=O)c4cc(O)c(O)c(O)c4-c4c(O)c(O)c5oc(=O)c6c(c(O)c(O)c7oc(=O)c4c5c76)-c4c(cc(O)c(O)c4O)C(=O)OC[C@H]3OC(O)[C@@H]2OC(=O)c2cc(O)c(O)c(O)c2-c2c1cc(O)c(O)c2O` (mixture of isomers) [Punicalagin], in experiment [1], the “NHEJ repair efficiency (log10)” value is -0.0664. In addition, the “HR repair efficiency (log10)” value in experiment [2] was -0.254.

Regarding `C/C=C/c1cc(OC)c2c(c1)C(C)C(c1ccc(O)c(OC)c1)O2` (stereo unspecified) [Dehydrodiisoeugenol], in experiment [1], the “NHEJ repair efficiency (log10)” value is -0.00267. The “HR repair efficiency (log10)” value in experiment [2] was -0.0825.

As to `C=C1C[C@@]2(O)O[C@@]3(C[C@H]2C(C)C)[C@@H](C)CC[C@@H]13` [Curcumol], the “NHEJ repair efficiency (log10)” value in experiment [1] was -0.0784. Moreover, in experiment [2], the “HR repair efficiency (log10)” value was found to be 0.163.

As for `C[C@H](N)C(=O)O` [Alanine], the “NHEJ repair efficiency (log10)” value in experiment [1] worked out at 0.113. In experiment [2], the “HR repair efficiency (log10)” value is -0.14.

In the case of `CCCCC/C=C\C/C=C\CCCCCCCC(=O)O` [Linoleic Acid], in experiment [1], the “NHEJ repair efficiency (log10)” value was found to be 0.0448. The “HR repair efficiency (log10)” value in experiment [2] was -0.0026.

As to `COc1cc2c(c(OC)c1OC)-c1c(cc3c(c1OC)OCO3)C[C@H](C)[C@@](C)(O)C2` [Schizandrol B], in experiment [1], the “NHEJ repair efficiency (log10)” value is -0.0319. In addition, the “HR repair efficiency (log10)” value in experiment [2] is -0.132.

Consider `C[C@@H]1CC[C@@]2(OC1)O[C@H]1C[C@H]3[C@@H]4CC=C5C[C@@H](O[C@@H]6O[C@H](CO)[C@@H](O)[C@H](O)[C@H]6O)CC[C@]5(C)[C@H]4CC[C@]3(C)[C@H]1[C@@H]2C` [Diosgenin glucoside], for which the “NHEJ repair efficiency (log10)” value in experiment [1] is -0.0975. Further, in experiment [2], the “HR repair efficiency (log10)” value came to 0.0102.
